# Screening results as filed in PubChem.
# In the library only some 2% were active in any assay of this set; here they are far more common.
# FUS suppressor: suppressors of FUS proteinopathy in yeast; S. cerevisiae FUS-expressing, growth rescue, OD600, 24 h; Potency, µM (series often up to 76.6 µM), usual class: activators; actives 0.24% (n = 390,000);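 further: plate controls were DMSO vehicle for no effect and reference control for full effect; nearly all actives have a fitted effect of over 55% in size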
#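 Cultures pregrown in 2.5% raffinose medium are shifted to minimal medium containing 2% galactose to express toxic FUS. Compounds are tested at several concentrations. After 24hr at 30C, growth is quantified at 600 nm absorbance.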
# TDP43 rescue: inhibitors of TDP-43 toxicity in yeast; actives 1.8% (n = 410,000); Potency, µM (titrated, usually from 46.1 µM), for inactives: top-dose growth rescue (activation), hits mostly activators; TDP-43 expressing yeast growth rescue, BacTiter-Glo, 24 h; AID 652104; further: % of control where 0% means no effect; nearly all actives have a fitted effect of over 50% in size
#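 Growth rescue of TDP-43-toxic yeast measured as ATP luminescence (BacTiter-Glo). Cells grown to mid-log in raffinose, induced in galactose at OD600=0.02, exposed to compound 24 hr at 30 deg C.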
# Glioma ERSR ind: inducers of ER stress response in human glioma cells; actives 0.02% (n = 420,000); U87-MG GRP78 promoter luciferase reporter, 16 h; Potency, µM, without a hit: at the top dose activation, usual class: activators; further: series mostly up to about 76 µM; % of control where 0% means no effect; nearly all actives have a fitted effect of over 35% in size
#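 Stably transfected U87-MG glioma cells carrying a GRP78-based luciferase sensor; 16 h compound incubation. Luminescence end-point read 10 min after Bright-Glo addition at room temperature.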
# aSyn yeast inh: rescues yeast growth from alpha-synuclein toxicity; Yeast expressing alpha-synuclein, growth rescue, BacTiter-Glo, 24 h; Potency, µM (series often up to 46.1 µM), for the others: at the top dose growth rescue (activation), actives largely listed as activators; actives 0.14% (n = 370,000); further: % of control where 0% means no effect; nearly all actives have a fitted effect of over 65% in size
#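 Galactose-induced alpha-syn yeast (OD600=0.02, raffinose-pregrown) + pinned cpd, 24 hr, 30 deg C; growth by BacTiter-Glo luminescence. Growth restoration scores as activation.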
# Abeta rescue: restores growth of yeast expressing A-beta42 peptide; Potency, µM (top dose mostly 46.1 µM), actives largely listed as activators; AID 1347071; yeast expressing A-beta42, growth rescue, OD600, 48 h; response scale: 0% DMSO, 100% iron-clioquinol control; actives 0.063% (n = 410,000); further: nearly all actives have a fitted effect of over 55% in size
#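 Yeast A-beta toxicity model in growth medium with pinned compounds, 48 h at 30 C; growth read as absorbance at 600 nm. Normalized to FeCl3/clioquinol equimolar mix (positive) and DMSO (negative).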
# MBNL1 CUG block: MBNL1-poly(CUG) RNA binding inhibition. Q9NR56. TR-FRET MBNL1-His/biotin-(CUG)12 binding, 665/545 ratio. Potency, µM (top dose mostly 57.5 µM), without a hit: at the top dose activity change, negative = inhibition, actives largely listed as inhibitors. actives 0.036% (n = 280,000). AID 2675; active means well fitted inhibition curve with a large enough effect in the signal ratio, with a control signal flat, not every such curve was filed as active; inconclusive means small, poorly fitted or top-dose-only effect, or effect the other way, or a change in a side signal; inactive means no such curve, though single readings can be large or run the other way; the % refers to the signal ratio; further: on the % scale 0 is the no-effect control and ±100 the full control effect
# Target sequence (Q9NR56 whole entry, looked up): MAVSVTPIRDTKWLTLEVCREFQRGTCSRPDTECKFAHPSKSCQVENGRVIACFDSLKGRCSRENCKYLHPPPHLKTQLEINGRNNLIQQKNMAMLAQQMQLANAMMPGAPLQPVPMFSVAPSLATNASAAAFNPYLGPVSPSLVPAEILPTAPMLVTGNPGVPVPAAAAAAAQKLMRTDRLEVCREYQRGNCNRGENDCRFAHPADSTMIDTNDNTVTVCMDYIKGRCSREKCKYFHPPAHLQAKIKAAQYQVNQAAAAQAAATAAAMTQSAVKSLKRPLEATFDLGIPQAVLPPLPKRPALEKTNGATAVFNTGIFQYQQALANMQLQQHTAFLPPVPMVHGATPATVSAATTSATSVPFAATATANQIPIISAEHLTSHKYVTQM
#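 Ratiometric TR-FRET (665 over 545 nm, excitation 340 nm) tracks disruption of MBNL1-His/biotin-(CUG)12 complex after 60 min at room temperature, with compounds at 92 nM to 58 uM final.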
# Active calls of the source: *; i = inactive; ? = inconclusive; . = no result shown. Unless noted, the call rests on the fitted dose curve; in most records, active means well fitted curve in the direction sought with a large enough effect; inconclusive means small, poorly fitted or top-dose-only effect, or another doubt; inactive means no such curve, though single readings can be large; an effect the other way counts as inactive or inconclusive. Potency means the concentration at half of the fitted maximal effect.
SMILES,FUS suppressor,TDP43 rescue,Glioma ERSR ind,aSyn yeast inh,Abeta rescue,MBNL1 CUG block
CCc1noc(C)c1C(=O)Nc1nc(-c2cccs2)cs1,i,12.6µM*,0.8%,-10.4%,i,.
Cc1ccccc1C(=O)/C(C#N)=N/Nc1c(C)n(C)n(-c2ccccc2)c1=O,.,35.5µM*,-6.4%,15.8µM*,i,26.2%
CCOC(=O)c1ccc(NC(=S)N2CCSC2c2ccc(Cl)cc2)cc1 (configuration not stated),?,15.8µM*,?,13.6%,i,?
COc1ccc(/C(N)=N/OC(=O)CC2CCCCC2)cc1OC,?,22.4µM*,3.7%,0.7%,i,-11.4%
Oc1ccc2ccccc2c1/C=C/c1ccc2c(Br)cc(Br)c(O)c2n1,.,15.8µM*,8.8%,?,i,.
Cc1ccc(OCc2nnc(SCC(=O)c3ccc4ccccc4c3)n2-c2ccc(Cl)cc2)cc1,i,.,.,.,.,.
S=C(Nc1ccc(Cl)c(Cl)c1)N1CCCC1,i,3.16µM*,-3.6%,-6.4%,i,2.3%
O=C(N/N=C\C=C\c1ccco1)C1COc2ccccc2O1 (configuration not stated),i,14.1µM*,?,13.4%,i,6.1%
COc1ccc(S(=O)(=O)Nc2cccc3c2O[C@H](CN(C)S(=O)(=O)c2ccc(F)cc2)[C@H](C)CN([C@H](C)CO)C3=O)cc1,?,-6.4%,0.0%,0.1%,i,.
O=C(c1ccoc1)N1CCOc2ccc(CN3CCC(Oc4cccnc4)CC3)cc2C1,.,.,-5.7%,.,.,.
CN(C)S(=O)(=O)Oc1ccsc1C(=O)Nc1ccccc1Cl,i,44.2%,-0.6%,10.0%,i,-1.0%
COc1ccc(NC(=O)C2CC23CCN(Cc2cccc4ncccc24)CC3)cc1Cl (configuration not stated),.,.,-4.9%,.,.,.
COc1ccc(C(=O)NNC(=O)c2ccc(C(C)(C)C)cc2)cc1,i,-8.4%,-3.9%,4.8%,i,-3.5%
O=C(Cc1ccccc1)N(Cc1cccnc1)c1nc2c(Cl)cccc2s1,i,20µM*,-1.1%,.,i,.
O=C(Cc1cccs1)NNC(=S)NC(=O)c1ccc(F)c(F)c1,i,?,-4.1%,?,?,.
COc1ccc(C2=CC(=O)C[C@H](c3ccc4c(c3)OCO4)C2)cn1,i,14.2%,-2.7%,2.0%,i,.
O=C(O)c1cccc(N/N=C/c2ccc(F)c(F)c2)c1,i,25.1µM*,-10.2%,-41.0%,i,20.7%
CCOC(=O)c1ccc(NC(=S)N(CCN(C)C)C(C)c2ccncc2)cc1 (configuration not stated),i,23.3%,-2.3%,28.2µM*,i,-3.7%
CCN1CCCC1CNC(=O)c1cnn(-c2nccc(-c3ccccc3F)n2)c1C (configuration not stated),.,.,-1.5%,.,.,.
COc1ccc(C2CC(O)(c3ccccc3)Oc3cc(OC)ccc32)cc1 (configuration not stated),i,20µM*,-2.7%,?,i,-1.4%
CCO[C@H]1[C@H](NC(=O)c2cccnc2)c2ccccc2C12CCN(C(=O)c1cc(C)n(C)n1)CC2,.,.,-4.5%,.,.,.
CCC1C(=O)NCCN1Cc1ccc2c(c1)CN(Cc1cc(OC)ccc1OC)CCO2 (configuration not stated),.,.,-3.9%,.,.,.
COc1ccc2ccccc2c1CN1CCc2nnc(CNC(=O)c3cccc(F)c3)n2CC1,.,.,-6.9%,.,.,.
O=C1NC(=O)/C(=C/c2ccc3c(c2)OC(F)(F)O3)S1,.,.,-0.7%,-38.7%,.,.
COc1cc(Cl)c(C)cc1NC(=O)c1cnn(-c2ccc(F)cc2F)c1C1CCN(C(=O)OC(C)(C)C)CC1,i,14.0%,-1.0%,.,i,.
SMILES,FUS suppressor,TDP43 rescue,Glioma ERSR ind,aSyn yeast inh,Abeta rescue,MBNL1 CUG block
O=C(O)CCN1C(=O)/C(=C/c2ccc(F)cc2F)SC1=S,i,.,.,.,.,.
O=C(/C=C/c1ccc(Cl)cc1)N1CCN(c2c(Cl)cccc2[N+](=O)[O-])CC1,i,11.2µM*,-0.6%,20.4%,i,-1.5%
COc1ccc(NC(=O)C2CC(c3ccccc3Cl)=NO2)cc1 (configuration not stated),i,11.2µM*,2.6%,11.6%,i,-0.2%
Cc1ccc2nc(N(Cc3cccnc3)C(=O)CCc3ccccc3)sc2c1,i,?,-2.3%,.,i,.
O=C(COc1ccccc1)Nc1nnc(-c2ccc(Cl)cc2)o1,i,14.1µM*,-0.7%,14.1µM*,?,11.1%
CCn1c(/C(C#N)=N/O)nc2ccccc21,i,17.9%,-0.6%,-7.0%,i,-11.1%
O=C(CSCc1ccc(F)cc1)N1CCN(c2ccc(Cl)cc2)CC1,?,17.8µM*,-3.1%,.,i,.
COc1ccc(-c2nc(SCc3ccccc3)n(S(C)(=O)=O)n2)cc1,i,2.82µM*,-3.6%,.,i,2.5%
COc1cc(=O)n2c(c1C(=O)NCc1ccco1)CCN(Cc1cccc(Cl)c1)CC2,.,.,-3.5%,.,.,.
Clc1ccc(Nc2c3c(nc4ncnn24)CCC3)cc1,i,17.8µM*,1.9%,0.6%,i,-14.2%
O=S1(=O)CCOC[C@H](c2ccccc2)N1Cc1ccc(Cl)cc1Cl,.,.,-2.0%,.,.,.
OC(c1ccc(F)cc1)c1nc(-c2cccc(F)c2)cs1 (configuration not stated),i,11.2µM*,2.9%,17.0%,i,.
COc1cccc(C2=NO[C@@H]3C(=O)N(c4ccc5c(c4)OCCO5)C(=O)[C@H]23)c1OC,i,-3.3%,-4.8%,-0.6%,i,-9.3%
CCOC(=O)c1cnc(-n2[nH]c(C)cc2=O)[nH]c1=O,i,1.0%,-3.4%,2.9%,i,.
O=C(COC(=O)c1cccc(Oc2ccccc2)c1)NCc1ccco1,i,15.8µM*,-3.1%,16.4%,?,4.4%
CN(C)c1ccc(C2C=C(c3ccc(Cl)cc3OC(F)F)Nc3ncnn32)cc1 (configuration not stated),?,-6.9%,3.1%,14.9%,i,-1.3%
CCCCn1nc(NC(=O)CC)c2cc3cc(OC)ccc3nc21,i,11.2µM*,2.5%,-0.4%,i,17.4%
O=C(COCc1ccncc1)N1CCN(c2ccc(F)cc2Cl)CC1,i,.,.,.,.,.
O=[N+]([O-])c1nn(-c2ccc3c(c2)OCCO3)n(O)c1=NCCCO,i,0.9%,-2.1%,-0.3%,i,?
Cc1c(C(=O)Nc2nc(-c3ccccn3)cs2)oc2ccccc12,?,6.31µM*,7.9%,-29.2%,i,.
CCc1ccc2nc(N(Cc3cccnc3)C(=O)c3ccc(C#N)cc3)sc2c1,i,1.78µM*,-2.5%,.,i,.
O=CN1CCCN(C(=O)c2cc(NC(=O)c3ccccc3)cc3ncn(C4CCCC4)c23)CC1,.,.,-1.1%,.,.,.
COc1ccc2c(c1)CCc1cnc(-n3ncc(C(=O)NCC(C)(C)CN(C)C)c3C)nc1-2,.,.,2.0%,.,.,.
